The values below come from PubChem BioAssay AID1963576 (National Center for Advancing Translational Sciences (NCATS), 2024).

SMILES strings stand for the structures. Among all 46,000 compounds or so, about 60 (0.1%) were called active. Another 3% or so got no clear call; they are omitted. The entries come from a sample that favours actives as a whole. Unmarked numbers belong to inactive results. Calls come from the whole dose curve; as a rule, active = well fitted inhibition curve with a large enough effect; inconclusive = small, poorly fitted or top-dose-only effect; inactive = no such curve, though single readings can be large or run the other way.
Potency is the fitted concentration of half-maximal effect.

A short description of the test: Primary qHTS assay for Inhibitors of ovarian cancer metastasis using an organotypic tumor microenvironment (TME) model.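 For Potency: count of GFP cancer cells still attached after washing and fixation.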 Note: nearly all actives have a fitted effect of over 65% in size. Particulars: SKOV3ip1-GFP adhesion/invasion on 3D omental model, fluorescence; series mostly up to 45.8 µM; activity change, negative = inhibition: at the top concentration. An excerpt:
PI: Ernst Lengyel MD., Ph.D. Department of Obstetrics and Gynecology, Section of Gynecologic Oncology University of Chicago Medicine, Chicago, Illinois. The tumor microenvironment (TME) is a key determinant of metastatic efficiency. We performed a quantitative high-throughput screen (qHTS) of diverse medicinal chemistry tractable scaffolds (44,420 compounds) and pharmacologically active small molecules (386 compounds) using a layered organotypic, robust assay representing the ovarian cancer metastatic TME. This 3D model contains primary human mesothelial cells, fibroblasts, and extracellular matrix, to which fluorescently labeled ovarian cancer cells are added. Initially, 100 compounds inhibiting ovarian cancer adhesion/invasion to the 3D model in a dose-dependent manner were identified. Of those, eight compounds were confirmed active in five high-grade serous ovarian cancer cell lines and were further validated in secondary in vitro and in vivo biological assays. […] Specifically, NCGC00117362 and PP-121 inhibited ovarian cancer adhesion, invasion, and proliferation, whereas milciclib inhibited ovarian cancer invasion and proliferation. […] To evaluate the clinical potential of NCGC00117362, structure - activity relationship studies were performed. […] The three compounds identified have promise as therapeutics for prevention and treatment of ovarian cancer metastasis.
PROTOCOL TABLE (as described by Inglese J, Shamu CE and Guy RK. 2007) SEQUENCE No. (e.g., 1, 2, 3, etc.); […] (e.g., Cells, Incubation, Reagent, etc.); VALUE; DESCRIPTION. 1; Cells; 4 uL; primary human omental fibroblast, black, clear bottom, low base, 1536-well Aurora assay plate. 2; Incubation; 48 hr; 37C. 3; Cells; 3 uL; 1,200 SKOV3ip1-GFP cells. 4; Compounds; 23nL; acoustic dispenser. 5; Incubation; 2 hr; room temperature. 6; Incubation; 16 hr; 37C. 7; Wash; 5 uL; 1x PBS. 8; Fixing; 5 uL; 4% paraformaldehyde (PFA). 9; Incubation; 15 min; room temperature 10; Wash, 5 uL; 1x PBS. 11; Detection; Fluorescence, excitation filter 488 nm, emission filter 509 nm. NOTES (numbers refer to Sequence numbers above) 1. For the 1,536-well format, 40 primary human omental fibroblasts and 400 mesothelial cells were seeded with 0.02 µg fibronectin and 0.02 µg collagen type I in 4 µL of growth media (2.3 mm2; Supplementary Fig. S1A). 2. Assay plates were incubated for 48 hours at 37 C. 3. After incubation, 1,200 SKOV3ip1-GFP were seeded in 3 µL of serum-free media (growth media minus FBS) on top of primary human omental cells. 4. Compounds or controls were added to each well immediately after the addition of the cancer cells. Compounds were screened in four doses (0.36-46 µmol/L), and the plates contained the positive control (Tomatine) in eight doses (0.035-75 µmol/L) and DMSO (equal volume controls) 5 - 6. The plates were incubated at room temperature for 2 hours and then at 37 degrees C for 16 hours. 7 - 10. Following incubation, the media were aspirated and each well washed with PBS (5 µL) and then fixed with 4% paraformaldehyde (PFA; 5 µL). After 15 minutes, the PFA solution was aspirated, PBS (5 µL) was added. 11. The number of GFP-labeled cells analyzed using a fluorescent cytometer TTP LabTech Acumen eX3 using 488 nm excitation filter and 509 nm emission filter. Data was normalized to the DMSO treated for negative and Tomatine treated wells for positive control. REFERENCES: Inglese J, Shamu CE and Guy RK, Reporting data from high throughput screening of small molecule libraries, Nature Chemical Biology, 2007, 3(8): 438-441. doi.org/10.1038/nchembio0807-438. Yasgar A, Shinn P, Jadhav A, Auld DS, Michael S, Zheng W, Austin CP, Inglese J and Simeonov A, Compound Management for Quantitative High-Throughput Screening. J. Assoc. Lab. Auto., 2008, 13: 79-89. doi: 10.1016/j.jala.2007.12.004.
(In general: qHTS replaces the single test concentration by a dilution series.)
`CC=C(C(=CC)c1ccc(O)cc1)c1ccc(O)cc1`: the “activity change, negative = inhibition” value is -8.67%.

`CSc1oc(-c2cccs2)nc1S(=O)(=O)c1ccc(Br)cc1`: the “activity change, negative = inhibition” value is -2.14%.

In the case of `N#Cc1nc(/C=C/c2ccc(F)cc2)oc1NCc1ccc(F)cc1`, the call was inactive.

As to `O=C(CSCc1cnn(-c2ccccc2)c1-n1cccc1)NCc1ccccc1Br`, the “activity change, negative = inhibition” value is 0.114%.

Turning to `CCOc1ccc(NC(=O)c2cc3c(=O)n(Cc4cccs4)ccc3nc2C)cc1`, the “activity change, negative = inhibition” value is 2.81%.

In the case of `COc1ccc(CCNC(=O)CCCCn2c(=O)c3ccccc3n(Cc3ccccc3C)c2=O)cc1OC`, the “activity change, negative = inhibition” value is 9.65%.

As for `COc1ccc(CCNC(=O)C(=O)NCC(c2ccco2)S(=O)(=O)c2cccs2)cc1OC` (stereo unspecified), the “activity change, negative = inhibition” value is 12%.

Consider `COc1ccc(C2(Nc3cccc(F)c3)C(=O)c3ccccc3C2=O)cc1`, for which the result was inactive.

In the case of `COc1ccc2c(CNCCc3ccccc3C)c(C(=O)O)n(Cc3ccccc3C)c2c1`, the “activity change, negative = inhibition” value was 1.4%.

`O=C(CCSCc1cccc(F)c1)NCc1ccccc1`: the call was inactive.

`CCc1cccc(NC(=O)CN(c2ccc(C)c(C)c2)S(=O)(=O)c2ccsc2C(=O)OC)c1`: the “activity change, negative = inhibition” value was 1.97%.

As to `CCC(=O)Nc1ccccc1-c1nc2ccccc2n(CC(=O)Nc2ccc(C)c(C)c2)c1=O`, the “activity change, negative = inhibition” value is 2.4%.

`Cc1ccc2c(c1)N(C(=O)Nc1ccc(Br)cc1F)CCO2`: the molecule was classed as inactive.

Regarding `CCC(=O)N1CCc2cc(Br)cc(S(=O)(=O)Nc3ccc(C)cc3C)c21`, the “activity change, negative = inhibition” value was -6.08%.

With `COc1cc(OC)cc(C(=O)Nc2cc3nn(-c4ccccc4)nc3cc2Cl)c1`, the “activity change, negative = inhibition” value was -12.1%.

In the case of `CC(=O)O[C@]1(C(C)=O)CC[C@@H]2[C@@H]3C[C@H](C)C4=CC(=O)CC[C@]4(C)[C@H]3CC[C@@]21C`, the “activity change, negative = inhibition” value was 20%.

For the molecule `Cc1ccc(C)c(CNC(=O)c2cc3ccccn3n2)c1`, the “activity change, negative = inhibition” value was -2.96%.

`COc1ccccc1CNC(=O)C(=O)NCC(c1ccco1)S(=O)(=O)c1ccc(F)cc1` (stereo unspecified): the “activity change, negative = inhibition” value was 1.95%.

Take `O=C(Nc1ccc(-c2nc3cc(NC(=O)c4ccccc4Cl)ccc3o2)cc1)c1ccccc1Cl`: the molecule was called inactive.

As to `CC(C)Cn1c(=O)c2ccccc2n2c(CCC(=O)N3CCN(c4cccc(Cl)c4)CC3)nnc12`, the call was inactive.

Regarding `O=C(Nc1c(-c2ccc(F)cc2)nc2ccccn12)c1cccc(F)c1`, the molecule was called inactive.

As for `CN1CCN(c2oc(-c3ccc(COc4ccc(Cl)cc4)o3)nc2C#N)CC1`, the “activity change, negative = inhibition” value was 3.31%.

On to `COc1ccc(-c2cn3c(n2)sc2cc(C(=O)Nc4ccc(F)cc4)ccc23)cc1`, for which the outcome was inactive.

On to `COc1cc(Nc2nc(-c3ccc(OC)c(OC)c3)nc3ccccc23)cc(OC)c1`, for which the Potency was 10 µM (active).

With `O=C(NCCC1=CCCCC1)c1ccc2c(c1)N(Cc1ccccc1F)C(=O)c1ccccc1S2(=O)=O`, the “activity change, negative = inhibition” value was -1.06%.

For `COc1ccc(-c2cc(C(=O)Nc3sc4c(c3C(N)=O)CCCC4)no2)cc1`, the “activity change, negative = inhibition” value was 33.1%.
